AmpC no deterg: blocks E. coli AmpC beta-lactamase in detergent-free assay; AID 485341; AmpC nitrocefin hydrolysis, absorbance 480 nm, 0.0001% Triton; Potency, µM (titrated, usually from 57.1 µM), most hits filed as inhibitors; P00811; 0.52% of 330,000 active; further: nearly all actives have a fitted effect of over 20% in size
Target sequence (P00811 whole entry, looked up): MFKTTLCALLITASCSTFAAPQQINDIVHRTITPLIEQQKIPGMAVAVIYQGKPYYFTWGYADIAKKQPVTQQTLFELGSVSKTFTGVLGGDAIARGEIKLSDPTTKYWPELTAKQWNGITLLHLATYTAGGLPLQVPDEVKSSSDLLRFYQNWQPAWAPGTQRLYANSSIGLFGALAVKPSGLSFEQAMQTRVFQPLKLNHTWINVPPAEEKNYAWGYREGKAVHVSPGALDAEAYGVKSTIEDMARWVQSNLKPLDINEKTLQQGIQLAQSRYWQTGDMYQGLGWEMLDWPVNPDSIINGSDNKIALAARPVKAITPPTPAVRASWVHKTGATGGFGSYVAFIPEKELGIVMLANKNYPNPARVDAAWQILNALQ
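20 mM phosphate pH 7.0 + 0.01% (detergent screen) or 0.0001% Triton X-100; 5.3 nM AmpC reagent; cpd preinc 15 min RT; nitrocefin (800 uM stock) to start; A480 q20 s × 4 min; Activity was normalised to no-enzyme and no-compound control wells.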
Sm TGR block: blocks Schistosoma mansoni thioredoxin glutathione reductase; Q962Y6; purified TGR, DTNB reduction, TNB absorbance 405 nm; Potency, µM (titrated, usually from 114 µM), actives largely listed as inhibitors; 3% of 360,000 active; further: nearly all actives have a fitted effect of over 60% in size
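TGR 20 nM + NADPH 100 uM (dispensed conc.), cpd preinc 15 min RT; start with NADPH (500 uM addition) then DTNB (15 mM addition). Kinetic TNB absorbance, 405 nm filter. Four-parameter Hill fit across titration.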
AmpC inh detg: AmpC beta-lactamase inhibition with detergent present. P00811. AmpC hydrolysis of nitrocefin, absorbance 480 nm, 0.01% Triton. Potency, µM (titrated, usually from 114 µM), usual class: inhibitors. 0.041% of 370,000 active. AID 485294; further: nearly all actives have a fitted effect of over 25% in size
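20 mM phosphate pH 7.0 + 0.01% (detergent screen) or 0.0001% Triton X-100; 5.3 nM AmpC reagent; cpd preinc 15 min RT; nitrocefin (800 uM stock) to start; A480 q20 s × 4 min; Activity was normalised to no-enzyme and no-compound control wells.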
Numbers stand for hits. Sampled rows, rich in hits. Any-hit rate of the full collection: about 3.3%. The call rests on the fitted dose curve; in most records, active means well fitted curve in the direction sought with a large enough effect; inconclusive means small, poorly fitted or top-dose-only effect, or another doubt; inactive means no such curve, though single readings can be large; an effect the other way counts as inactive or inconclusive.

`COc1cc2[nH]c(Cl)c([N+](=O)[O-])c2cc1OC` gave AmpC no deterg inactive, Sm TGR block 2µM and AmpC inh detg inactive.
CCCCCCC(=O)Cc1cc(OC)c(OC)cc1C=C(C(=O)OCC)C(=O)OCC was read as AmpC no deterg inactive, Sm TGR block 40µM and AmpC inh detg inconclusive.
CC1=CC2(O)OCCN(CCO)C2=CC1=O (stereo not drawn) was read as AmpC no deterg inactive, Sm TGR block 20µM and AmpC inh detg inactive.
`CC(=O)C1=C(O)C(=O)N(CCN2CCOCC2)C1c1ccccc1` (stereo not drawn) gave AmpC no deterg inactive, Sm TGR block 32µM and AmpC inh detg inactive.
For Cc1ncc(CN2CCCC(C(=O)Nc3ccc(-c4ccco4)cc3)C2)cn1 (stereo not drawn) the results were AmpC no deterg inactive, Sm TGR block 45µM and AmpC inh detg inactive.
For CCc1cccc(NC(=O)CSC2=Nc3ccccc3N=C(c3ccc(F)cc3)C2)c1 the results were Sm TGR block inactive and AmpC inh detg inactive.
COc1ccc(-c2nnc(SCc3ncc(-c4ccccc4)o3)o2)cc1 was read as AmpC no deterg inactive, Sm TGR block 40µM and AmpC inh detg inconclusive.
For COC(=O)C1=C(O)/C(=C\c2ccc(OCC(=O)Nc3ccccc3)cc2)N=C1C the results were AmpC no deterg inactive, Sm TGR block inactive and AmpC inh detg inactive.
For Clc1ccc(-n2cnnn2)cc1 the results were AmpC no deterg inactive, Sm TGR block inactive and AmpC inh detg inactive.
For COC(=O)c1ccccc1NC(=O)c1nc(S(=O)(=O)Cc2ccccc2F)ncc1Cl the results were Sm TGR block inactive and AmpC inh detg inactive.
O=C(Nc1ccccc1)c1cccc(S(=O)(=O)NCc2ccco2)c1 was read as AmpC no deterg inactive, Sm TGR block inactive and AmpC inh detg inactive.
Screening CCOC(=O)c1cccc(-c2ccc(C=O)o2)c1 returned AmpC no deterg inactive, Sm TGR block 50.1µM and AmpC inh detg inactive.
`Cc1c(NS(=O)(=O)c2ccc(N3CCN(C)CC3)c([N+](=O)[O-])c2)c(=O)n(-c2ccccc2)n1C` gave AmpC no deterg inactive, Sm TGR block inactive and AmpC inh detg inactive.
`O=C(NC(=S)NNS(=O)(=O)c1ccccc1)c1ccc([N+](=O)[O-])cc1` gave AmpC no deterg inactive, Sm TGR block 20µM and AmpC inh detg inactive.
COc1ccc(S(=O)(=O)N(CC(=O)Nc2ccccc2Br)Cc2ccccc2)cc1 was read as Sm TGR block inactive and AmpC inh detg inactive.
Cc1ccc(C)c(NC(=O)CSc2nnc(CSc3nc(C)cc(C)n3)n2Cc2ccco2)c1 was read as AmpC no deterg inactive, Sm TGR block inactive and AmpC inh detg inactive.
For CCOC(=O)c1ccc(OC(=O)c2cn(-c3cccc(OC)c3)c(=O)c3ccccc23)cc1 the results were Sm TGR block inactive and AmpC inh detg inactive.
Screening CCOC(=O)c1cc(-c2ccc(F)cc2)n(CCC(=O)Nc2ccccc2OC)c1C returned Sm TGR block inactive and AmpC inh detg inactive.
`Nc1c(C(=O)NCc2ccccc2)c2nc3ccccc3nc2n1-c1ccc2c(c1)OCO2` gave AmpC no deterg inactive, Sm TGR block inconclusive and AmpC inh detg inactive.
`O=C(/C=C/c1ccccc1)Nc1cccc(C(=O)O)c1` gave AmpC no deterg inactive, Sm TGR block inactive and AmpC inh detg inactive.
CCCn1nnc(NC(=S)NC(=O)c2cccs2)n1 was read as AmpC no deterg inactive, Sm TGR block inactive and AmpC inh detg inactive.
`CCC(=O)Nc1nnc(-c2ccc(Cl)s2)o1` gave AmpC no deterg inactive, Sm TGR block inactive and AmpC inh detg inactive.
For CCOC(=O)c1sc(N2C(=O)C(O)=C(C(=O)c3ccc(C)o3)C2c2ccc(OC)c(OC)c2)nc1C (stereo not drawn) the results were AmpC no deterg inactive, Sm TGR block inactive and AmpC inh detg inactive.
`CCOc1ccccc1Nc1sc(C(=O)c2ccc(Cl)cc2)c(N)c1C(=O)NCCc1ccccc1` gave Sm TGR block inactive and AmpC inh detg inactive.
For O=C(Nc1ccc2oc(-c3ccccc3)nc2c1)c1ccco1 the results were AmpC no deterg inactive, Sm TGR block inactive and AmpC inh detg inactive.
`COc1ccc(CNC(=O)CS(=O)Cc2nc(-c3ccccc3C)oc2C)cc1` (stereo not drawn) gave AmpC no deterg inactive, Sm TGR block inconclusive and AmpC inh detg inconclusive.
`COc1ccccc1N1CCN(CC(=O)c2c[nH]c3ccccc23)CC1` gave AmpC no deterg inactive, Sm TGR block inactive and AmpC inh detg inactive.
Screening Cc1ccccc1CN1CCN(C(=O)CC(C)C)CC1 returned AmpC no deterg inactive, Sm TGR block 50µM and AmpC inh detg inactive.
CCN1CCN(c2ncc3c(n2)CC(c2ccc(OC)c(OC)c2)CC3=O)CC1 (stereo not drawn) was read as AmpC no deterg inactive, Sm TGR block inactive and AmpC inh detg inactive.
CCOc1ccccc1NC(=O)Cn1cc(C(=O)c2ccc(Cl)cc2)c(=O)c2ccc(C)nc21 was read as Sm TGR block inactive and AmpC inh detg inactive.
Cc1ccc[n+](/C(C(=S)NCc2ccco2)=C(/[O-])c2ccccc2Cl)c1 was read as AmpC no deterg inactive, Sm TGR block 32µM and AmpC inh detg inactive.
For CC(c1ccccc1)C1CC(=O)N(CC(=O)O)C1=O (stereo not drawn) the results were AmpC no deterg inactive, Sm TGR block inactive and AmpC inh detg inconclusive.
CC(C)c1ccc(CNCCSc2nnnn2-c2ccccc2)cc1 was read as Sm TGR block inactive and AmpC inh detg inactive.
Screening COc1cccc(/C=C/c2nc(S(=O)(=O)c3ccccc3)c(N(C)C)o2)c1 returned AmpC no deterg inactive, Sm TGR block inconclusive and AmpC inh detg inactive.
`Cc1cccc(NC(=O)CCS(=O)(=O)c2ccc3c(c2)oc(=O)n3C)c1` gave AmpC no deterg inactive, Sm TGR block inconclusive and AmpC inh detg inactive.
Screening Cc1sc(NC(=O)c2ccco2)c(C(c2cccnc2)N2CCCC2)c1C (stereo not drawn) returned AmpC no deterg inactive, Sm TGR block inconclusive and AmpC inh detg inactive.
COc1ccc(-c2nc(CS(=O)CC(=O)NCc3ccc(Cl)cc3)c(C)o2)cc1OC (stereo not drawn) was read as AmpC no deterg inactive, Sm TGR block 45µM and AmpC inh detg inactive.
For O=c1sc2ccccc2c(N2CCOCC2)c1[N+](=O)[O-] the results were AmpC no deterg inactive, Sm TGR block 40µM and AmpC inh detg inactive.
Screening COC(=O)c1ccccc1SC1CC(=O)N(c2ccccc2)C1=O (stereo not drawn) returned AmpC no deterg inactive, Sm TGR block 50µM and AmpC inh detg inactive.
N#CC1=C(N)Oc2n[nH]c(-c3cccs3)c2C1c1ccncc1 (stereo not drawn) was read as AmpC no deterg inactive, Sm TGR block inactive and AmpC inh detg inactive.
`COc1ccc(CCNC(=S)NC(=O)c2ccccc2)cc1OC` gave AmpC no deterg inactive, Sm TGR block 50µM and AmpC inh detg inactive.
Screening CCOc1cc(CNC(=O)Cn2ncn3c(cc4cc(F)ccc43)c2=O)cc(OCC)c1OCC returned Sm TGR block inactive and AmpC inh detg inactive.
Screening CC(=O)Nc1ccc(S(=O)(=O)N2CCN(CCC#N)CC2)cc1 returned AmpC no deterg 45µM, Sm TGR block inactive and AmpC inh detg inconclusive.
`O=C(O)c1cc(-c2cccs2)nn1-c1cccc(Cl)c1` gave AmpC no deterg inactive, Sm TGR block inactive and AmpC inh detg inactive.
`CN(C)c1ccc(/C=C2/C(=O)NC(=O)N(CCc3ccc(F)cc3)C2=O)cc1` gave AmpC no deterg inactive, Sm TGR block inconclusive and AmpC inh detg inactive.

Screens from PubChem.
